# An excerpt weighted towards active compounds, which were near 2.8% of everything screened.
# POLI inh: DNA polymerase iota (human) inhibition; Q9UNA4; Pol iota fluorescent replication assay, 10 min; Potency, µM (series often up to 115 µM), for the others: at the top dose activity, negative = inhibition, most hits filed as inhibitors; 390,000 tested, 1% active; also: potency is read from the fitted curve at half-maximal effect
#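 Fluorescent replication assay read twice, at 0 min and 10 min after adding 50 nM (final) substrate. Enzyme (10 nM) and compounds were first incubated 15 min at room temperature; enzyme-free buffer wells were negative controls.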
# PI5P4Ka inh: PI5P4K alpha (human) kinase inhibition | P48426 | PI5P4Kalpha enzyme, ADP-Glo luminescence, 60 min; stronger effect = lower value | max response, % | 330,000 tested, 1.2% active | AID 652105; active = max response of -50% or lower; inconclusive = between -30% and -50%; inactive = -30% or higher; also: value at the top dose of about 77 µM; % is scaled to controls: 0 for no effect and ±100 for the full control effect
#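 ADP-Glo luminescence end-point read after a 60 min room-temperature kinase reaction of PI5P4Kalpha plus substrate, initiated with ATP at 5 microM final. Buffer: 0.038 M HEPES pH 7.4, EGTA, 0.1% CHAPS, 5% DMSO.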
# WRN inhibitor: inhibitors of human WRN helicase; WRN helicase unwinding, fluorescent forked duplex, kinetic; Potency, µM (series often up to 114 µM), inactives show at the highest dose activity change, negative = inhibition, usual class: inhibitors; 360,000 tested, 0.46% active; AID 651768; also: potency is read from the fitted curve at half-maximal effect; % is scaled to controls: 0 for no effect and ±100 for the full control effect; nearly all actives have a fitted effect of over 55% in size
#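 Primary qHTS, 1536-well format. 20 nM WRN + compound, 15 min RT; start with 100 nM forked fluorophore/quencher duplex, 2 mM ATP (final); kinetic read ex 525/em 598 nm.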
# Pol kappa inh: DNA polymerase kappa (human) inhibition; purified Pol kappa, fluorescent DNA synthesis assay, 10 min; Potency, µM (doses to about 107 µM), for inactives: top-dose activity, negative = inhibition, most hits filed as inhibitors; 400,000 tested, 0.53% active; also: potency is read from the fitted curve at half-maximal effect; % is scaled to controls: 0 for no effect and ±100 for the full control effect
#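 50 nM final substrate added after 15 min RT preincubation of 10 nM Pol kappa with compound; fluorescence read at 0 and 10 min.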
# POLB inh: inhibitors of human DNA polymerase beta. P06746. Pol beta primer extension/strand displacement, fluorescence kinetic. Potency, µM (highest dose often 114 µM), for inactives: at the highest dose activity change, negative = inhibition, hits mostly inhibitors. 340,000 tested, 1.3% active. AID 485314; also: potency is read from the fitted curve at half-maximal effect; % is scaled to controls: 0 for no effect and ±100 for the full control effect
#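 Homogeneous kinetic assay of primer extension and strand displacement by 10 nM Pol beta, preincubated 15 min at room temperature with compound before 50 nM substrate (final) was added. Read at 0 and 10 min; four-parameter Hill fit.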
# Pol eta inh: blocks human DNA polymerase eta activity; Potency, µM (series often up to 114 µM), without a hit: top-dose activity change, negative = inhibition, most hits filed as inhibitors; Q9Y253; AID 588591; recombinant Pol eta, fluorescent DNA replication assay; 390,000 tested, 1.2% active; also: potency is read from the fitted curve at half-maximal effect; % is scaled to controls: 0 for no effect and ±100 for the full control effect
# Target sequence (Q9Y253 whole entry, looked up): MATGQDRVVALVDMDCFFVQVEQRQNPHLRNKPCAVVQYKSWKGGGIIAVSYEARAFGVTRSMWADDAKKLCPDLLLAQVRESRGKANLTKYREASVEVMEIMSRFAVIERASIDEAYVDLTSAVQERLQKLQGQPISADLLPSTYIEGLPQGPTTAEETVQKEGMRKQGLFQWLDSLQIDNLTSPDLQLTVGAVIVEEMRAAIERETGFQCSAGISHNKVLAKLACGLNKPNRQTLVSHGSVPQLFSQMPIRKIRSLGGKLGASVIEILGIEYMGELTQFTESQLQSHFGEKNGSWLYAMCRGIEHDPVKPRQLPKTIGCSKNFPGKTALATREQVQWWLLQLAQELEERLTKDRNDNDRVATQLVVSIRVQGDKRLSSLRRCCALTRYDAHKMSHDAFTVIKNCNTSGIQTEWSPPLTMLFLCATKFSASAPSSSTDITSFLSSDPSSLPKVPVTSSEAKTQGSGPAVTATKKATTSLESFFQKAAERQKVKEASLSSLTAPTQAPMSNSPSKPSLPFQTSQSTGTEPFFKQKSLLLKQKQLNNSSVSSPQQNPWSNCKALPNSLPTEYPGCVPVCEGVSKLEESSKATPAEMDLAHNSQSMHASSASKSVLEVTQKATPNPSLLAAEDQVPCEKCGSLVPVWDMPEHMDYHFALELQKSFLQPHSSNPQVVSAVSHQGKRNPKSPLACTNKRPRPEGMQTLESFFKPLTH
#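 Pol eta (10 nM) was preincubated with compounds for 15 min at room temperature, after which fluorescent replication substrate (50 nM final) was added to start the reaction. Fluorescence was read kinetically at 0 and 10 min.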
# * = called active by the depositor; ? = inconclusive; / = no result given; ! = not active in a repeat; [ ] = another dose, or the depositor's remark. Unless noted, calls follow the shape of the dose curve; as a rule, active = well fitted curve in the direction sought with a large enough effect; inconclusive = small, poorly fitted or top-dose-only effect, or another doubt; inactive = no such curve, though single readings can be large; an effect the other way counts as inactive or inconclusive.
SMILES,POLI inh,PI5P4Ka inh,WRN inhibitor,Pol kappa inh,POLB inh,Pol eta inh
COc1ccc(-n2nnnc2C(c2cccc3ccccc23)N2CCC3(CC2)C(=O)NCN3c2ccccc2)cc1 (centres undefined),/,6.0,-8.7%,/,/,/
CCCOc1ccc2[nH]cc(C3=CCNCC3)c2n1,/,/,/,-13.2%[19.4 µM],/,/
CC/C(=N\Nc1ccccc1)c1c(O)n(-c2ccc(OC)cc2)c(=O)[nH]c1=O,137.1%,-3.4,-15.8%,-0.4%,0.3%,-7.6%
CN1CCc2cc3c(c4c2C1Cc1ccccc1-4)OCO3 (centres undefined),?,-7.7,-0.6%[11.6 µM],-1.9%,15.8µM*,3.0%
COc1ccc(C=C2C(=O)NC(=S)NC2=O)cc1,-2.7%,-64.4*,50.1µM*,-9.8%,/,-4.2%
COc1ccc(-n2c(/C=C3\C(=O)Nc4ccccc43)nc3ccccc3c2=O)cc1,?,1.9,3.8%,-8.0%,15.0%,-11.8%
C[C@]12N[C@@H](Cc3ccccc31)c1ccccc12,/,/,/,-4.8%[19.4 µM],/,/
CC(C)[N+]12CCC(CC1)C(C(O)(c1ccccc1)c1ccccc1)C2 (centres undefined),11.4%,-3.7,-4.2%,2.3%,0.8%,-25.0%
CC12C=CC(=O)C=C1CCC1C2=CCC2(C)C1CC[C@@H]2C(=O)CN1CCN(c2cc(N3CCCC3)nc(N3CCCC3)n2)CC1 (some centres undefined),/,/,/,-15.5%[60.1 µM],/,/
OC[C@@H]1[C@@H](O)[C@H](O)[C@H]2[C@@H](O)CCN21,/,/,/,3.6%[60.1 µM],/,/
CCC12CN3CC(CC)(CN(C1)C3c1c(C)[nH]c(=O)[nH]c1=O)C2=O (centres undefined),27.0%,/,/,-14.4%,4.5%,-24.3%
CCS(=O)(=O)C1=NN2C(=N)/C(=C\c3ccc(OC(=O)c4ccco4)cc3)C(=O)N=C2S1,-2.1%,-3.8,-11.1%,-17.9%,-26.0%,?
O=C1NC(=S)NC(=O)C1=Cc1ccc(Br)s1,?,-84.8*,?,?,8.9%,22.4µM*
COc1ccc(/C=C2/C(=O)N(c3ccccc3)N=C2C)cc1,?,2.5,-30.0%,-7.6%,/,3.6%
C#CCN(C)[C@H](C)Cc1ccccc1,79.4µM*,5.6,2.5%[11.6 µM],-6.5%,-29.3%,-10.8%
COc1cc(C=C(C#N)C#N)cc(O)c1O,?,/,/,/,-11.5%[57.1 µM],11.2µM*
C[N+]1(C)C2CC[C@H]1CC(OC(=O)[C@@H](CO)c1ccccc1)C2 (some centres undefined),/,/,/,-22.0%[60.1 µM],/,/
CC1CC2CCC(O2)C(C)C(=O)OC(C)CC2CCC(O2)C(C)C(=O)OC(C)CC2CCC(O2)C(C)C(=O)OC(C)CC2CCC(O2)C(C)C(=O)O1 (centres undefined),/,/,/,0.2%[60.1 µM],/,/
C=C(C)[C@]12C[C@@H](C)[C@@]34OC(Cc5ccccc5)(O[C@@H]1[C@@H]3C=C(COC(=O)Cc1cc(I)c(O)c(OC)c1)C[C@]1(O)C(=O)C(C)=C[C@@H]41)O2,/,/,/,-14.4%[60.1 µM],/,/
NC(=S)/N=C/c1c(O)[nH]c(=O)[nH]c1=O,89.4%,-59.8*,-3.8%[11.6 µM],?,-14.0%,11.7%
CNNC,/,/,/,-7.4%[60.1 µM],/,/
N#CC(=Cc1ccc(O)c(O)c1)C(N)=S,6.31µM*,/,/,/,2.82µM*,3.16µM*
N#CC(C#N)=Cc1ccc(O)c(O)c1,?,-12.2,-4.3%,11.2µM*!,-12.4%[57.1 µM],7.94µM*!
CN(C)c1ccc(C=C2C(=O)NC(=S)NC2=O)cc1[N+](=O)[O-],143.1%,-74.9*,?,-8.2%,?,10.7%
Cc1ccc(NC(=O)CN2C(=O)CN=C(c3ccccc3)c3ccccc32)cc1Cl,-24.6%,/,/,-16.6%[60.1 µM],-29.1%,-6.7%
SMILES,POLI inh,PI5P4Ka inh,WRN inhibitor,Pol kappa inh,POLB inh,Pol eta inh
COc1cc(N2CCOCC2)ccc1/C=C1\C(=O)NC(=O)N(C2CCCCC2)C1=O,-4.1%,-24.2,79.4µM*,-1.2%,20.7%,-18.4%
CN1CCC(N(C)c2nc(-c3ccc([N+](=O)[O-])cc3)nc3ccccc23)CC1,?,1.4,-24.1%[57.1 µM],-27.7%,11.2µM*,-23.0%
O=C1NC(=O)C(=Cc2cccs2)C(=O)N1,?,-18.8,?,-10.0%,/,-10.6%
Cc1cc(C)c(N=Cc2c(O)[nH]c(=O)[nH]c2=O)c(C)c1,41.9%,-2.7,1.7%,-0.2%,-8.0%,-12.8%
CC1(C)N([O])C(c2ccc(C(=O)O)cc2)=[N+]([O-])C1(C)C,23.2%,/,/,-4.4%,/,/
C=CCNC(=S)/N=C/c1c(O)[nH]c(=O)[nH]c1=O,6.6%,-51.9*,-26.8%[57.1 µM],-25.1%,-0.4%,4.1%
COC1C(OC(=O)c2ccc(C)[nH]2)C(O)C(Oc2ccc3c(O)c(NC(=O)c4ccc(O)c(CC=C(C)C)c4)c(=O)oc3c2Cl)OC1(C)C (centres undefined),-22.2%,?,-31.8%,-17.4%,44.7µM*,?
CCCCCCCCN=Cc1c(O)[nH]c(=O)[nH]c1=O,41.7%,-1.2,-2.3%,-1.4%,-3.9%,6.0%
O=[N+]([O-])C(Br)(CO)CO,/,/,/,0.9%[60.1 µM],/,/
Cc1ccccc1N1C(=O)NC(=O)/C(=C\c2cc(Br)c(N3CCOCC3)o2)C1=O,?,-75.0*,?,-24.1%,37.0%,2.6%
CSc1ncc(/C=C2/C(=O)NC(=O)N(c3ccc(C)cc3)C2=O)cn1,11.3%,?,-0.9%,-12.5%,?,-1.6%
COc1cc(OC)c(C=O)c(OC(=O)N(C)C)c1,-13.9%,1.6,6.0%,2.3%,52.1%,-2.5%
C=CCN1C(=O)NC(=O)/C(=C/c2ccc(N(C)C)c(Br)c2)C1=O,14.5%,-59.2*,-6.6%,1.9%,-13.8%,-10.3%
O=C1NC(=S)NC(=O)C1=Cc1c(Cl)cccc1Cl,17.2%,?,56.2µM*,-12.8%,/,-3.6%
CCCC(C)C1(CC)C(=O)NC(=S)NC1=O (centres undefined),/,/,/,2.7%[60.1 µM],/,/
O=C1NC(=S)NC(=O)C1=Cc1ccc(OCc2ccccc2)cc1,47.1%,-81.5*,35.5µM*,-8.0%,/,-10.2%
CN(C)c1ccc(C=C2C(=O)NC(=O)NC2=O)cc1[N+](=O)[O-],28.5%,?,?,-7.3%,-5.2%,3.9%
NCC(O)c1cc(O)c(O)cc1F (centres undefined),28.2µM*,0.2,4.1%,?,-12.3%[57.1 µM],-10.9%
CN(C)c1ccc(C=C(C#N)C#N)cc1,6.1%,-0.8,-7.4%,-4.3%,-14.9%,-7.4%
COC(=O)C1=C(c2cccc(OCc3ccccc3)c2)C[C@@H]2CC[C@H]1N2C(=O)NCc1ccc2[nH]ccc2c1,-20.9%,0.0,-6.2%,-21.0%,/,-15.7%
